Calls of active or inactive are those of the source.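 Rule for the calls, unless noted: active = inhibition above 20% together with a positive visual image hit; inconclusive = visual image hit but inhibition not above 20%; inactive = no visual image hit.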
Legend:
[1] = inhibitors of TNFa-induced NFkB p65 translocation, primary screen, imaging, HUVEC, MLSMR starter and 10KST1 sets (AID 438); conditions: HUVEC TNFa-induced p65 nuclear translocation; cell count: measured here: nuclei count (cytotoxicity indicator), at 2.08 µM; inhibition: at 2 µM, stronger effect = higher value, 0% TNFa-plus-vehicle, 100% no-TNFa wells;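 note: compound added about 3h40 before a 20 min TNFalpha stimulation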;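 for inhibition: signal is the nuclear over cytoplasmic p65 intensity ratio per well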
[2] = reduction of polyQ htt aggregates in cells – imaging, exon1htt(103Q)mCFP cells, high-content imaging, primary screen (AID 483;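 active = visual image review flags a hit and inhibition of aggregation exceeds 20%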;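 note: compound exposure lasted 3 days before fixation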;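 for nuclei count: percent of the per-plate median nuclei count of sample wells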); conditions: exon1htt(103Q)mCFP cell line, aggregate imaging, at 2 µM; inhibition of aggregation: stronger effect = higher value; nuclei count: measured here: cell count, toxicity
[3] = endothelial E-selectin expression blockers – imaging, HUVEC, immunofluorescence, MLSMR starter and 10KST1 sets, primary screen (AID 487;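 active = visually confirmed hit in the image check and inhibition above 20%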;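 for inhibition: signal is fraction of cell area covered by stained E-selectin grains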;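 for nuclei count: 100% = median nuclei count of all wells on the same plate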); conditions: HUVEC TNFalpha-induced E-selectin immunofluorescence imaging, at 2 µM; inhibition: stronger effect = higher value; nuclei count: measured here: cell number, toxicity
[4] = target: Voltage-gated potassium channel subunit beta-2 (Rattus norvegicus) (UniProt P62483); experiment: inhibitors of rat Kvbeta2 reductase activity – biochemical, NADPH fluorescence, primary screen (AID 622;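 active = fluorescence slope higher than the sample average by over 3 SD, cut at about -0.22 in these data, passing the limit was not always enough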;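 note: slope of raw intensity against log time taken from 70 to 1610 s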); conditions: recombinant KvBeta, 4-cyanobenzaldehyde reduction, at 10 µM, stronger effect = higher value
[5] = target: Voltage-gated potassium channel subunit beta-2 (Rattus norvegicus) (UniProt P62483); experiment: enhancers of rat Kvbeta2 NADPH turnover – biochemical, NADPH fluorescence, primary screen (AID 623;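 active = NADPH fluorescence slope more negative than the mean of all samples by about 3 SD, 99.7% confidence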;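 note: fluorescence intensity change per second fitted from 20 to 320 s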); conditions: Recombinant KvBeta, NADPH fluorescence decrease slope, 10 min; at 10 µM; stronger effect = lower value
[6] = target: Alpha-2C adrenergic receptor (Homo sapiens) (UniProt P18825); experiment: compounds altering alpha2C-coupled GIRK flux – cell-based, HEK293 alpha2C/GIRK1/2, thallium flux, primary screen (AID 624;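 active = fluorescence slope after compound addition differing from the mean of all screened samples at 99.7% confidence, in either direction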;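 note: slope of fluorescence ratio to pre-addition baseline per second over 15 to 24 s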); conditions: thallium flux BTC fluorescence, at 10 µM, actives lie on both sides
[7] = blockers of RIG-like receptor reporter activation – cell-based, Sendai virus stimulus, luciferase, 10K MLSCN set, TLR/RLR signaling modifier project, primary screen (AID 602276;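 active = inhibition at or above 50% at 10 µM; inactive = inhibition below 50%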;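 note: firefly luciferase from ISG56 promoter only with Renilla not read in this screen; 0% = Sendai virus plus DMSO and 100% = medium plus DMSO without virus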); conditions: HEK293 RL24 IRF3 luciferase reporter, at 10 µM, stronger effect = higher value
[8] = TLR3 IRF3 reporter activation blockers – cell-based, poly I:C stimulus, luciferase, 10K MLSCN set, primary screen (AID 602277;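 active = inhibition of the reporter signal at or above 50%; inactive = inhibition below 50%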); conditions: HEK293-TLR3 RL24 IRF3 luciferase reporter, at 10 µM, stronger effect = higher value

Sequence of Alpha-2C adrenergic receptor (Homo sapiens) (P18825 whole entry, looked up): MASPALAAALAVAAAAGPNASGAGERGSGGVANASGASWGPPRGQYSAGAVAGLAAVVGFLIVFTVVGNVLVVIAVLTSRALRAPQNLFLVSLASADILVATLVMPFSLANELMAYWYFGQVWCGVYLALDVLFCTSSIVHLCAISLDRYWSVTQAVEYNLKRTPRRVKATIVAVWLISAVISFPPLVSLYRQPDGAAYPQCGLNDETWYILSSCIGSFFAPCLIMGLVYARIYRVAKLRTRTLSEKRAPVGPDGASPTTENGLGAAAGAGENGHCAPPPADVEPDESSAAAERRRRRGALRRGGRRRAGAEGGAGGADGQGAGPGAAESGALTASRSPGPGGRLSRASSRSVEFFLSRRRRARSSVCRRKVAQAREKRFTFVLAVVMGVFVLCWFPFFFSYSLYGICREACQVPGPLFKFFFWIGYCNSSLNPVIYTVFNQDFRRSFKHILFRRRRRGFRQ
Sequence of Voltage-gated potassium channel subunit beta-2 (Rattus norvegicus) (P62483 whole entry, looked up): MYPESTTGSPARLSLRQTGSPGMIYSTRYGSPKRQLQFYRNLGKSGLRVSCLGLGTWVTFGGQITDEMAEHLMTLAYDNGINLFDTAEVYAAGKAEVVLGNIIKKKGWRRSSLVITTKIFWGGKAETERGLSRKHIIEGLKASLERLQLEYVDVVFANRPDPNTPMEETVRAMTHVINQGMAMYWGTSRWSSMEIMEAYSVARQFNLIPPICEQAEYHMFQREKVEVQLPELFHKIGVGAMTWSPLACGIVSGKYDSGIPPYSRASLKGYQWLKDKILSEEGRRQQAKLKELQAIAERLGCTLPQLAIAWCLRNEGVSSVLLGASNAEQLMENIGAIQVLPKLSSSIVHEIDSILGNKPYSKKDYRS

Row | Compound | cell count [1] | inhibition [1] | inhibition of aggregation [2] | nuclei count [2] [%] | nuclei count [3] [%] | fluorescence slope [4] | NADPH fluorescence slope [5] | slope [6] | inhibition [7] | inhibition [8] | inhibition [3]
1 | Cn1c(=O)c2c(nc(NCCNC(=O)c3ccco3)n2Cc2ccccc2Cl)n(C)c1=O | 424 | 7.1% (inactive) | 1.7% (inactive) | 98.3 | 136 | -0.354 (inactive) | -2.6e-05 (inactive) | 0.00598 (inactive) | -7.85% (inactive) | 2.32% (inactive) | –
2 | CCSc1cc(C2C(C(=O)OC)=C(C)NC3=C2C(=O)CCC3)c(C)o1 (stereo not given) | 737 | -6.1% (inactive) | 8.4% (inactive) | 96.3 | 129 | -0.593 (inactive) | -2.7e-05 (inactive) | 0.00339 (inactive) | 16.1% (inactive) | 22.6% (inactive) | -52.7% (inactive)
3 | CCOC(=O)N1CCN(c2c(N3CCc4ccccc4C3)c(=O)c2=O)CC1 | 558 | 1.2% (inactive) | 13.2% (inactive) | 102 | 122 | -0.538 (inactive) | -2.6e-05 (inactive) | 0.00721 (inactive) | 10.9% (inactive) | 16.4% (inactive) | -46.4% (inactive)
4 | Nc1ncnc2oc(-c3ccco3)c(-c3ccco3)c12 | 413 | -3.3% (inactive) | 15.7% (inactive) | 84.7 | 111 | -0.49 (inactive) | -1.2e-05 (inactive) | 0.00377 (inactive) | -5.47% (inactive) | -31.5% (inactive) | -29.9% (inactive)
5 | COc1ccc(-c2nnnn2C)cc1S(=O)(=O)NCc1ccccc1 | 579 | 0.6% (inactive) | 7.2% (inactive) | 106 | 110 | -0.415 (inactive) | 5.2e-06 (inactive) | 0.00442 (inactive) | 10.3% (inactive) | 4.79% (inactive) | -49.3% (inactive)
6 | O=C(COC(=O)CSc1nnc(-c2ccc(Cl)cc2)o1)NCc1ccc2c(c1)OCO2 | 517 | -2.4% (inactive) | 4.7% (inactive) | 123 | 107 | -0.587 (inactive) | -3.7e-05 (inactive) | 0.00607 (inactive) | 8.92% (inactive) | 17.2% (inactive) | 9.2% (inactive)
7 | Cc1ccc2cc(CN(Cc3ccc4c(c3)OCO4)Cc3nnnn3Cc3ccco3)c(=O)[nH]c2c1C | 338 | 0.9% (inactive) | 29.2% (inactive) | 49 | 109 | -0.389 (inactive) | 4.5e-05 (inactive) | 0.00797 (inactive) | 39.3% (inactive) | 79.5% (active) | -79.9% (inactive)
8 | CC1(C)NC(=O)N(CCOc2cccc(Cl)c2Cl)C1=O | 411 | -1.1% (inactive) | 1.3% (inactive) | 98 | 92.1 | -0.338 (inactive) | -6.5e-06 (inactive) | 0.00521 (inactive) | 16.8% (inactive) | 18.5% (inactive) | -35.1% (inactive)
9 | CC(C)=CC(=O)N1CCCc2ccccc21 | 308 | -2.8% (inactive) | -5.5% (inactive) | 84.6 | 96.7 | -0.606 (inactive) | -2.8e-05 (inactive) | 0.00337 (inactive) | 16.7% (inactive) | 17% (inactive) | 3.3% (inactive)
10 | CCOC(=O)c1ccc2[nH]c(C)c(CN3CCN(C)CC3)c(=O)c2c1 | 332 | 6.1% (inactive) | 11.1% (inactive) | 89.7 | 112 | -0.471 (inactive) | -4e-05 (inactive) | 0.00513 (inactive) | -4.42% (inactive) | 21.9% (inactive) | 20.8% (inactive)
11 | CCOC(=O)C1CCCN(c2c(NCc3ccco3)c(=O)c2=O)C1 (stereo not given) | 614 | -7.3% (inactive) | -5.7% (inactive) | 99.7 | 128 | -0.531 (inactive) | -1.5e-05 (inactive) | 0.00732 (inactive) | -5.89% (inactive) | 16.5% (inactive) | -52.6% (inactive)
12 | Cc1ccccc1Cn1cc(/C=N/n2cnnc2)c2ccccc21 | 416 | 12% (inactive) | 18.9% (inactive) | 68 | 113 | -0.436 (inactive) | 2.8e-05 (inactive) | 0.00391 (inactive) | -7.96% (inactive) | 21.3% (inactive) | 27.1% (inactive)
13 | Cc1ccc(CCNC(=O)C2CCCN2S(=O)(=O)c2ccc3c(c2)CCC(=O)N3)cc1 (stereo not given) | 702 | -4.8% (inactive) | -29.3% (inactive) | 102 | 121 | -0.547 (inactive) | -1e-05 (inactive) | 0.0066 (inactive) | -15.7% (inactive) | 0.529% (inactive) | -35% (inactive)
14 | CCOC(=O)c1cnn(-c2cc(C)c3cc(C)cc(C)c3n2)c1N | 494 | 9% (inactive) | -9.8% (inactive) | 110 | 152 | -0.545 (inactive) | 2e-05 (inactive) | 0.00906 (inactive) | -17.1% (inactive) | -21.2% (inactive) | –
15 | O=C(CS(=O)(=O)c1cn(Cc2ccc(Cl)cc2)c2ccccc12)N1CCCC1 | 654 | -3.9% (inactive) | -11.8% (inactive) | 116 | 111 | -0.538 (inactive) | -3.5e-05 (inactive) | 0.00627 (inactive) | 15.4% (inactive) | 34% (inactive) | 13.5% (inactive)
16 | COc1cccc(C(=O)NC2=NCCS2)c1 | 400 | -13.2% (inactive) | 29.5% (inactive) | 71.6 | 131 | -0.496 (inactive) | -3.2e-05 (inactive) | 0.00469 (inactive) | -13.2% (inactive) | -61.5% (inactive) | -56.9% (inactive)
17 | Cc1c(C(=O)Nc2ccncc2)oc2c1C(=O)CC(C)(C)C2 | 254 | 9.6% (inactive) | 18.9% (inactive) | 85.4 | 97.2 | -0.408 (inactive) | -2.8e-05 (inactive) | 0.00527 (inactive) | 7.94% (inactive) | -3.33% (inactive) | -44.5% (inactive)
18 | CCN(CC)S(=O)(=O)N1CCC(C(=O)NC2CCCc3ccccc32)CC1 (stereo not given) | 690 | 5.7% (inactive) | -6.5% (inactive) | 95 | 116 | -0.49 (inactive) | 8.8e-05 (inactive) | 0.00498 (inactive) | -11.5% (inactive) | -8.15% (inactive) | -8.8% (inactive)
19 | O=C(CN1C(=O)COc2ccccc21)N(Cc1cccnc1)Cc1ccccc1F | 661 | -2.9% (inactive) | -5.5% (inactive) | 77.4 | 106 | -0.324 (inactive) | -5.8e-05 (inactive) | 0.00465 (inactive) | 15.9% (inactive) | 32.6% (inactive) | -6.3% (inactive)
20 | CCOC(=O)N1CCN(c2c(NCCCOC(C)C)c(=O)c2=O)CC1 | 642 | -1.6% (inactive) | -10.2% (inactive) | 109 | 122 | -0.513 (inactive) | -2.4e-05 (inactive) | 0.00694 (inactive) | 7.84% (inactive) | 16% (inactive) | 27.9% (inactive)
21 | CCOC(=O)Cc1c(C)c2c(O)cc(O)cc2oc1=O | 450 | 9% (inactive) | -19.7% (inactive) | 111 | 150 | -0.0503 (inactive) | 6.3e-06 (inactive) | 0.00591 (inactive) | 15.2% (inactive) | 9.57% (inactive) | –
22 | CCN(CC)S(=O)(=O)c1ccc(NC2CCCc3ccccc32)nc1 (stereo not given) | 451 | 7.1% (inactive) | 15.4% (inactive) | 103 | 163 | -0.594 (inactive) | -3e-05 (inactive) | 0.00558 (inactive) | 11.9% (inactive) | 17.1% (inactive) | –
23 | O=C(O)CCn1c(=O)c2ccccc2c2ccccc2c1=O | 557 | 1% (inactive) | -13.6% (inactive) | 118 | 101 | -0.537 (inactive) | 7e-06 (inactive) | 0.00528 (inactive) | -4.94% (inactive) | -9.95% (inactive) | 10.2% (inactive)
24 | c1coc(CN(Cc2cccs2)Cc2nnnn2C2CCCCC2)c1 | 394 | -10.4% (inactive) | 26.1% (inactive) | 119 | 97.7 | -0.571 (inactive) | 1.3e-05 (inactive) | 0.00524 (inactive) | 19.6% (inactive) | 24.5% (inactive) | -12.8% (inactive)

— PubChem BioAssay
